Results filed as inconclusive are left out. The source made the active and inactive calls. How the source made its calls, unless noted: active means hit-call score of the fitted dose curve at least 0.9, where 1 is the maximum; inactive means score below 0.9.

Experiment [1] can be described thus: ACEA_ER_80hr: ACEA Biosciences xCELLigence Real-Time Cell Analysis on Estrogen Receptor Agonism for Proliferation (AID 2282667; active means hit-call score of the fitted dose curve at least 0.9, where 1 is the maximum). The settings on record: T47D proliferation, impedance (xCELLigence), 80 h. In a few lines: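 Cell-growth kinetics were measured by impedance in T47D cells treated continuously with compound (top 100 uM final, 1:4 steps, 8 points). Activity at 80 h was scored as signal gain over the DMSO baseline.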

The nature of experiment [2]: APR_HepG2_CellCycleArrest_24hr: Apredica 24-hour HepG2 Assay for Cell Cycle Arrest (AID 2282905).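 Further: cell cycle arrest scored as ratio of 2N to 4N nuclear DNA content.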 The conditions noted are these: imaging, actives raise or lower the signal. In a few lines:
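Readout: Hoechst 33342 nuclear DNA content by high-content fluorescent imaging, six images/well, 20x. Human HepG2 liver cells, 24 hr compound exposure, 0.39–200 uM, final DMSO 0.5% v/v. Gain or loss fitted relative to DMSO baseline.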

A short description of experiment [3]: APR_HepG2_NuclearSize_24hr: Apredica 24-hour HepG2 Assay for Nuclear Size (AID 2282907). The settings on record: high-content imaging, actives raise or lower the signal. In a few lines:
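Read-out: nuclear diameter from Hoechst 33342 (2 ug/mL) imaging of fixed HepG2 cells, 20x, six fields/well. Compounds ran at 0.39–200 uM for 24 hr, 0.5% DMSO final. Gain or loss was fitted bidirectionally relative to the DMSO baseline.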

Experiment [4] is described as follows: APR_HepG2_CellLoss_24hr: Apredica 24-hour HepG2 Assay for Cell Loss (AID 2282908).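 On AC50: fit in both directions so a hit may be cell loss or gain.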 The conditions noted are these: high-content imaging. The procedure, abridged:
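Read-out: Hoechst 33342-stained nuclei counted by automated fluorescence imaging after formaldehyde fixation and Triton permeabilization. Ten concentrations, 0.39 to 200 uM, duplicate wells, 0.5% DMSO final. Gain or loss of signal fitted relative to DMSO baseline.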

Experiment [5] in a line: APR_HepG2_MicrotubuleCSK_24hr: Apredica 24-hour HepG2 Assay for Microtubule CSK Stabilty (AID 2282909). The settings on record: HepG2 microtubule cytoskeleton imaging, actives raise or lower the signal. The procedure, abridged: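 Read-out: alpha-tubulin immunofluorescence intensity by automated high-content imaging of fixed HepG2 cells after 24 h compound treatment. Ten concentrations, 0.39 to 200 uM, in duplicate; DMSO 0.5% v/v. Taxol positive control; DMSO-normalized bidirectional curve fitting.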

Experiment [6] in a line: APR_HepG2_MitoticArrest_24hr: Apredica 24-hour HepG2 Assay for Mitotic Arrest (AID 2282910). The settings on record: high-content imaging, actives raise or lower the signal. In a few lines: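 High-content imaging of fixed HepG2 cells labeled with Hoechst 33342 and anti-phospho-histone H3, after 24 h treatment. Ten concentrations 0.39 to 200 uM in duplicate, final DMSO 0.5%; changes fitted both directions relative to DMSO.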

The nature of experiment [7]: APR_HepG2_MitoMembPot_24hr: Apredica 24-hour HepG2 Assay for Mitochondrial Membrane Potential (AID 2282911). The conditions noted are these: imaging, actives raise or lower the signal. The procedure, abridged:
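Human hepatoma HepG2 cultures received ten compound concentrations up to 200 uM for 24 hr. Membrane-potential dye signal, captured by automated fluorescence microscopy, was scored for gain or loss against DMSO controls.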

The nature of experiment [8]: APR_HepG2_MitoMass_24hr: Apredica 24-hour HepG2 Assay for Mitochondrial Mass (AID 2282912). The settings on record: high-content imaging, actives raise or lower the signal. The procedure, abridged: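 HepG2, 24 hr dosing, 10 concentrations 0.39–200 uM in duplicate, DMSO 0.5% final. MitoTracker Red CMXRos 250 nM, 30 min pre-fix; 3.7% formaldehyde fix. Imaging-based fluorescence intensity; gain/loss fit vs DMSO baseline.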

Experiment [9] is described as follows: APR_HepG2_p53Act_24hr: Apredica 24-hour HepG2 Assay for p53 Activation (AID 2282913).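 Further: p53 protein immunofluorescence averaged per cell in HepG2 with Hoechst nuclei.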 The conditions noted are these: high-content imaging, actives raise or lower the signal. In a few lines: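 Automated fluorescence imaging quantifies p53 immunostaining in HepG2 cells after a 24 hr exposure (0.39–200 uM, duplicate, 0.5% DMSO). Nuclei are located by Hoechst 33342 staining.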

Experiment [10] is described as follows: APR_HepG2_CellCycleArrest_72hr: Apredica 72-hour HepG2 Assay for Cell Cycle Arrest (AID 2282914). The conditions noted are these: high-content imaging, actives raise or lower the signal. In a few lines: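 Cell cycle arrest in HepG2 was scored from nuclear DNA content after 72 hr compound treatment (0.39–200 uM). Activity, either gain or loss, was fitted against the DMSO baseline.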

A short description of experiment [11]: APR_HepG2_CellLoss_72hr: Apredica 72-hour HepG2 Assay for Cell Loss (AID 2282915). The settings on record: high-content imaging. In a few lines: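 Cell number comes from Hoechst 33342-labelled nuclei, imaged at 20x after 3.7% formaldehyde fixation. Dosing was 0.39–200 uM, ten concentrations in duplicate, 0.5% DMSO final, for 72 h. Bidirectional fit relative to DMSO baseline.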

Experiment [12] in a line: APR_HepG2_P-H2AX_72hr: Apredica 72-hour HepG2 Assay for H2AX Phosphorylation (AID 2282916).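 Further: phospho-histone H2A.x immunostain intensity per cell marking DNA damage.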 The settings on record: imaging, actives raise or lower the signal. The procedure, abridged:
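Readout: phospho-H2A.x immunofluorescence (FITC secondary) plus Hoechst nuclear stain, high-content imaging at 20x, six fields/well. HepG2, 72 hr compound exposure, 0.39–200 uM, final DMSO 0.5% v/v. Gain or loss fitted relative to DMSO baseline.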

Experiment [13] can be described thus: APR_HepG2_MitoMembPot_72hr: Apredica 72-hour HepG2 Assay for Mitochondrial Membrane Potential (AID 2282917). The conditions noted are these: imaging, actives raise or lower the signal. The procedure, abridged: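 Membrane potential read by MitoTracker Red CMXRos (250 nM, 30 min, pre-fixation) fluorescence imaging of HepG2 after 72 hr exposure. Ten concentrations, 0.39–200 uM, duplicate wells, 0.5% DMSO; fitted in both directions against DMSO baseline.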

The nature of experiment [14]: APR_HepG2_MitoticArrest_72hr: Apredica 72-hour HepG2 Assay for Mitotic Arrest (AID 2282918). The settings on record: high-content imaging, actives raise or lower the signal. The procedure, abridged:
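Mitotic arrest in HepG2 is scored from phospho-histone H3 staining after 72 hr dosing across 0.39–200 uM, with DMSO at 0.5% v/v. Nuclei are identified by Hoechst 33342 and fluorescence intensity is quantified per cell.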

Experiment [15] in a line: APR_HepG2_MicrotubuleCSK_72hr: Apredica 72-hour HepG2 Assay for Microtubule CSK Stabilty (AID 2282919). The conditions noted are these: HepG2 microtubule cytoskeleton, high-content imaging, actives raise or lower the signal. In a few lines:
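High-content imaging of alpha-tubulin staining in fixed HepG2 cells after 72 hr treatment with ten concentrations from 0.39 to 200 uM (0.5% DMSO). Fitting was bidirectional against DMSO; taxol served as positive control.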

Experiment [16] is described as follows: APR_HepG2_P-H2AX_24hr: Apredica 24-hour HepG2 Assay for H2AX Phosphorylation (AID 2282920). The conditions noted are these: high-content imaging, actives raise or lower the signal. In a few lines: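 Signal comes from a FITC-labeled secondary detecting phospho-histone H2A.x in fixed HepG2 cells, quantified by automated imaging at 20x. Dosing ran 24 hr across 0.39–200 uM with 0.5% v/v DMSO.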

Experiment [17] is described as follows: APR_HepG2_StressKinase_72hr: Apredica 72-hour HepG2 Assay for Stress Kinase (AID 2282921). The conditions noted are these: HepG2 stress kinase (phospho-c-Jun) imaging, actives raise or lower the signal. The procedure, abridged:
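Phospho-c-Jun immunofluorescence measured by high-content imaging at 20x, six fields per well; bidirectional curve fitting against DMSO as baseline. Dosing: 0.39–200 uM, 72 h, 0.5% DMSO final.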

A short description of experiment [18]: APR_HepG2_StressKinase_24hr: Apredica 24-hour HepG2 Assay for Stress Kinase (AID 2282922). The settings on record: HepG2 stress kinase (phospho-c-Jun) imaging, actives raise or lower the signal. The procedure, abridged: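 High-content imaging of phospho-c-Jun immunofluorescence in fixed, permeabilized HepG2 cells after 24 h dosing. Ten concentrations, 0.39 to 200 uM, run in duplicate at 0.5% v/v DMSO; gain or loss of signal versus DMSO.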

A short description of experiment [19]: APR_HepG2_p53Act_72hr: Apredica 72-hour HepG2 Assay for p53 Activation (AID 2282923).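 Further: average cellular p53 protein immunofluorescence intensity in HepG2 cells.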 The conditions noted are these: high-content imaging, actives raise or lower the signal. In a few lines: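 Readout: p53 immunofluorescence quantified by automated high-content imaging at 20x, six fields per well, nuclei located via Hoechst. Dosing ran 72 hr over ten concentrations from 0.39 to 200 uM; bidirectional curve fitting against DMSO baseline.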

Experiment [20] can be described thus: APR_HepG2_MitoMass_72hr: Apredica 72-hour HepG2 Assay for Mitochondrial Mass (AID 2282924).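 Further: MitoTracker Red CMXRos stain intensity per cell imaged as mitochondrial mass.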 The conditions noted are these: high-content imaging, actives raise or lower the signal. The procedure, abridged:
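Readout is imaged MitoTracker Red (250 nM, 30 min, pre-fixation) signal, fitted bidirectionally against DMSO baseline. Human HepG2 liver cells received compound 0.39–200 uM in duplicate for 72 hr, final DMSO 0.5%.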

As usually defined, the AC50 is the midpoint of the concentration-response curve, whichever way the signal moves. `CC(=O)CC(C)(C)O`: the AC50 in [1] is 16.2 µM (active); in experiment [2], 0.0392 µM (active); in [4], 19.8 µM (active); in experiment [5], 0.0415 µM (active); in experiment [6], 0.0402 µM (active); in experiment [8] it was 8.56 µM (active). In addition, the AC50 in experiment [9] was 0.106 µM (active); in experiment [10], 32.1 µM (active); in experiment [11], 11 µM (active); in experiment [12] it was 0.032 µM (active); in experiment [14], 0.45 µM (active); in [15] it was 0.0173 µM (active). Besides, the AC50 is 19.8 µM (active) in experiment [16], 100 µM (active) in [18] and 0.0395 µM (active) in experiment [19]. Besides, the compound was classed as inactive in experiment [3], in experiment [7], in experiment [13], in [17] and in [20].

As for `CC(O)CO` (stereo not drawn), the compound was called inactive in [1], in [2], in experiment [3], in experiment [4], in experiment [5] and in experiment [6]. In addition, the result in experiment [7], in experiment [8], in experiment [9], in experiment [10], in experiment [11] and in [12] was inactive. Besides, the compound was called inactive in experiment [13], in experiment [14], in [15], in experiment [16], in experiment [17] and in [18]. Also, the compound was called inactive in [19] and in experiment [20].

Turning to `COc1cc(CCC(=O)CC(=O)CCc2ccc(O)c(OC)c2)ccc1O`, the call in [1], in experiment [2], in experiment [3], in experiment [4], in experiment [5] and in experiment [6] was inactive. For the same compound, the compound was classed as inactive in experiment [7], in experiment [8], in experiment [9], in [10], in experiment [11] and in experiment [13]. Also, the compound was called inactive in experiment [15], in experiment [16], in [17], in experiment [18] and in experiment [20]. The AC50 in experiment [12] is 96.6 µM (active); in experiment [14], 166 µM (active); in [19], 145 µM (active).

Consider `CN1CCC[C@H]1c1cccnc1`, for which the call in experiment [1], in [2], in experiment [3], in [4], in [5] and in experiment [6] was inactive. Besides, the outcome in experiment [7], in experiment [8], in experiment [10], in [11], in experiment [12] and in experiment [13] was inactive. Also, the call in [14], in experiment [15], in [16], in experiment [17], in experiment [18] and in experiment [20] was inactive.

Regarding `CCCCCCCCOC(=O)CCCCCCCCC(=O)OCCCCCCCC`, the outcome in experiment [1], in experiment [2], in experiment [3], in [4], in experiment [5] and in [6] was inactive. Moreover, the compound was called inactive in experiment [7], in experiment [8], in experiment [9], in experiment [10], in [11] and in experiment [12]. The compound was classed as inactive in [13], in [14], in experiment [15], in [16], in experiment [17] and in experiment [18]. Besides, the result in experiment [19] and in experiment [20] was inactive.

Regarding `CC(C)(C)c1cccc(C(C)(C)C)c1O`, the call in experiment [1], in experiment [2], in experiment [3], in [5], in experiment [6] and in experiment [12] was inactive. Further, the compound was classed as inactive in experiment [14], in experiment [15], in [17], in [18], in experiment [19] and in experiment [20]. In addition, the AC50 in experiment [4] was 111 µM (active); in experiment [7] it was 110 µM (active); in [8], 96.1 µM (active); in [9], 100 µM (active); in [10], 112 µM (active); in experiment [11] it was 113 µM (active). Further, the AC50 was 100 µM (active) in [13] and 57.3 µM (active) in experiment [16].
